Laboratory results reported in PubChem BioAssay (NCI).
Compounds without any hit were thinned out: in the full panel of roughly 79,000, 15% have a hit. Unmarked numbers belong to inactive results. Activity calls are given as the source filed them. Cut-off read from the data, not from the text of the source: active = growth inhibition above about 70%; inactive = the rest.

What was measured:
[1] = NCI Yeast Anticancer Drug Screen. Data for the rad52 strain (AID 147);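 note: 0% = growth of vehicle-treated control cultures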; conditions: S. cerevisiae rad52 mutant growth inhibition, stronger effect = higher value
How it was run: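 Screen used a yeast mutant impaired in DNA repair. After compound exposure, growth was measured. Values reflect inhibition compared with vehicle-treated cells.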

[2] = NCI Yeast Anticancer Drug Screen. Data for the wt1 strain (AID 149);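 note: 0% = growth of vehicle-treated wt1 cultures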; conditions: S. cerevisiae wt1 strain (SPY 50644) growth inhibition, stronger effect = higher value
How it was run: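 Compounds are added to wt1 yeast cultures. Growth is then measured. Inhibition is expressed relative to vehicle-treated controls.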

[3] = NCI Yeast Anticancer Drug Screen. Data for the rad50EPP+ strain (AID 151);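 note: 0% = growth of vehicle-treated control cultures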; conditions: S. cerevisiae rad50 mutant strain, stronger effect = higher value
How it was run: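 Exposing the rad50EPP+ strain to each compound, growth was compared with vehicle-only cultures to give inhibition.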

[4] = NCI Yeast Anticancer Drug Screen. Data for the mgt1 strain (AID 153); conditions: S. cerevisiae mgt1 mutant growth inhibition, stronger effect = higher value
How it was run: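 Genetically defined yeast (mgt1) treated with compound; inhibition of growth expressed against vehicle-treated controls.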

[5] = NCI Yeast Anticancer Drug Screen. Data for the rad50 strain (AID 155);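 note: 0% = growth of vehicle-only cultures of the same strain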; conditions: S. cerevisiae rad50 strain growth inhibition, stronger effect = higher value
How it was run: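 Inhibition values express reduced yeast growth in compound-treated cultures relative to vehicle-treated controls.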

[6] = NCI Yeast Anticancer Drug Screen. Data for the mec2-1 strain (AID 157); conditions: S. cerevisiae mec2-1 strain, stronger effect = higher value
How it was run: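 Readout is yeast growth inhibition, normalised to vehicle-treated controls, in the mec2-1 strain exposed to compound.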

[7] = NCI Yeast Anticancer Drug Screen. Data for the rad14 strain (AID 159);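 note: 0% = growth of vehicle-treated control cultures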; conditions: S. cerevisiae rad14 strain growth inhibition, stronger effect = higher value
How it was run: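 A mutant yeast strain defective in DNA damage repair is treated with compound; inhibition of its growth is scored against untreated, vehicle-exposed cultures.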

[8] = NCI Yeast Anticancer Drug Screen. Data for the sgs1 mgt1 strain (AID 161);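 note: 0% = growth of cultures given vehicle only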; conditions: S. cerevisiae sgs1 mgt1 strain, stronger effect = higher value
How it was run: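 Growth of a repair-deficient yeast mutant was monitored after compound treatment and expressed as inhibition relative to vehicle-treated cultures.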

[9] = NCI Yeast Anticancer Drug Screen. Data for the CLN2oe strain (AID 163);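 note: 0% = growth of vehicle-only control cultures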; conditions: S. cerevisiae CLN2oe strain, stronger effect = higher value
How it was run: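 Values reflect how much compound exposure reduced yeast growth, referenced to vehicle-exposed cells. Assay organism is a strain with a defined genetic change affecting cell-cycle control.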

[10] = NCI Yeast Anticancer Drug Screen. Data for the cln2 rad14 strain (AID 165);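 note: 0% = growth equal to vehicle treated cultures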; conditions: S. cerevisiae cln2 rad14 strain, stronger effect = higher value
How it was run: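 Relative to vehicle controls, growth inhibition of compound-treated cln2 rad14 yeast was recorded.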

[11] = NCI Yeast Anticancer Drug Screen. Data for the bub3 strain (AID 167); conditions: S. cerevisiae bub3 mutant strain, stronger effect = higher value
How it was run: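 Steps: expose the mutant yeast strain to compound; grow alongside vehicle-treated cultures; measure growth; express inhibition against the vehicle cultures.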

[12] = NCI Yeast Anticancer Drug Screen. Data for the wt2 strain (AID 169);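 note: 0% = growth of vehicle-treated yeast cultures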; conditions: S. cerevisiae wt2 strain growth inhibition, stronger effect = higher value
How it was run: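 Values express reduction in yeast growth under compound treatment, referenced to vehicle-treated cells.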

[13] = NCI Yeast Anticancer Drug Screen. Data for the mlh1 strain (AID 171);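 note: 0% = growth of vehicle-treated control cultures of the same strain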; conditions: S. cerevisiae mlh1 strain growth inhibition, stronger effect = higher value
How it was run: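 Steps: expose the defined-mutant yeast strain to compound; expose a parallel culture to vehicle; measure growth; express compound effect as inhibition relative to the vehicle culture.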

[14] = NCI Yeast Anticancer Drug Screen. Data for the sgs1 strain (AID 173);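 note: 0% = growth of vehicle-only control cultures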; conditions: S. cerevisiae sgs1 mutant, stronger effect = higher value
How it was run: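 Treat defined-mutant yeast with compound; measure growth; calculate inhibition relative to vehicle-treated cells.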

[15] = NCI Yeast Anticancer Drug Screen. Data for the mlh1 rad18 strain (AID 175); conditions: S. cerevisiae mlh1 rad18 strain growth inhibition, stronger effect = higher value
How it was run: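 Test agents were incubated with a yeast strain of defined genotype (DNA damage repair defect). Inhibition of growth was derived by comparison with vehicle-exposed cultures.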

[16] = NCI Yeast Anticancer Drug Screen. Data for the rad18 strain (AID 177); conditions: S. cerevisiae rad18 mutant growth inhibition, stronger effect = higher value
How it was run: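 A genetically defined yeast mutant impaired in DNA damage repair was treated with test compounds, then its growth was measured against cultures receiving vehicle alone.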

[17] = at 5.0 µM (retest, dose inferred, filed as 0.5)
[18] = at 50.0 µM (retest, dose inferred, filed as 5.0)

Cc1cccc(NC(=O)CBr)c1
growth inhibition ([1]; at 1.2 µM): 3%
growth inhibition ([1]; at 3.7 µM): 41%
growth inhibition ([1]; at 11.0 µM): 97% (active)
growth inhibition ([1]; at 33.0 µM): 98% (active)
growth inhibition ([1]; at 100.0 µM): 99% (active)
growth inhibition ([2]; at 1.2 µM): 1%
growth inhibition ([2]; at 3.7 µM): 24%
growth inhibition ([2]; at 11.0 µM): 98% (active)
growth inhibition ([2]; at 33.0 µM): 99% (active)
growth inhibition ([2]; at 100.0 µM): 98% (active)
growth inhibition ([3]; at 1.2 µM): -10%
growth inhibition ([3]; at 3.7 µM): -3%
growth inhibition ([3]; at 11.0 µM): 26%
growth inhibition ([3]; at 33.0 µM): 96% (active)
growth inhibition ([3]; at 100.0 µM): 99% (active)
growth inhibition ([4]; at 1.2 µM): -2%
growth inhibition ([4]; at 3.7 µM): 22%
growth inhibition ([4]; at 11.0 µM): 99% (active)
growth inhibition ([4]; at 33.0 µM): 99% (active)
growth inhibition ([4]; at 100.0 µM): 99% (active)
growth inhibition ([5]; at 1.2 µM): 6%
growth inhibition ([5]; at 3.7 µM): 73% (active)
growth inhibition [5, 17]: 21%
growth inhibition ([5]; at 11.0 µM): 97% (active)
growth inhibition ([5]; at 33.0 µM): 99% (active)
growth inhibition [5, 18]: 99% (active)
growth inhibition ([5]; at 50.0 µM): 99.2% (active)
growth inhibition ([5]; at 100.0 µM): 99% (active)
growth inhibition ([6]; at 1.2 µM): 7%
growth inhibition ([6]; at 3.7 µM): 44%
growth inhibition [6, 17]: 1%
growth inhibition ([6]; at 11.0 µM): 98% (active)
growth inhibition ([6]; at 33.0 µM): 99% (active)
growth inhibition [6, 18]: 99% (active)
growth inhibition ([6]; at 50.0 µM): 99.7% (active)
growth inhibition ([6]; at 100.0 µM): 99% (active)
growth inhibition ([7]; at 1.2 µM): -27%
growth inhibition ([7]; at 3.7 µM): 57%
growth inhibition ([7]; at 11.0 µM): 99% (active)
growth inhibition ([7]; at 33.0 µM): 99% (active)
growth inhibition ([7]; at 100.0 µM): 99% (active)
growth inhibition [8, 17]: 49%
growth inhibition [8, 18]: 99% (active)
growth inhibition ([8]; at 50.0 µM): 99.2% (active)
growth inhibition ([9]; at 1.2 µM): 2%
growth inhibition ([9]; at 3.7 µM): 22%
growth inhibition ([9]; at 11.0 µM): 96% (active)
growth inhibition ([9]; at 33.0 µM): 98% (active)
growth inhibition ([9]; at 100.0 µM): 98% (active)
growth inhibition [10, 17]: 34%
growth inhibition [10, 18]: 99% (active)
growth inhibition ([10]; at 50.0 µM): 99.1% (active)
growth inhibition ([11]; at 1.2 µM): 13%
growth inhibition ([11]; at 3.7 µM): 58%
growth inhibition [11, 17]: 63%
growth inhibition ([11]; at 11.0 µM): 97% (active)
growth inhibition ([11]; at 33.0 µM): 98% (active)
growth inhibition [11, 18]: 98% (active)
growth inhibition ([11]; at 50.0 µM): 99.6% (active)
growth inhibition ([11]; at 100.0 µM): 99% (active)
growth inhibition ([12]; at 1.2 µM): 1%
growth inhibition ([12]; at 3.7 µM): 33%
growth inhibition ([12]; at 11.0 µM): 98% (active)
growth inhibition ([12]; at 33.0 µM): 99% (active)
growth inhibition ([12]; at 100.0 µM): 99% (active)
growth inhibition ([13]; at 1.2 µM): -2%
growth inhibition ([13]; at 3.7 µM): 46%
growth inhibition ([13]; at 11.0 µM): 99% (active)
growth inhibition ([13]; at 33.0 µM): 99% (active)
growth inhibition ([13]; at 100.0 µM): 99% (active)
growth inhibition ([14]; at 1.2 µM): 9%
growth inhibition ([14]; at 3.7 µM): 55%
growth inhibition ([14]; at 11.0 µM): 99% (active)
growth inhibition ([14]; at 33.0 µM): 99% (active)
growth inhibition ([14]; at 100.0 µM): 99% (active)
growth inhibition [15, 17]: 45%
growth inhibition [15, 18]: 99% (active)
growth inhibition ([15]; at 50.0 µM): 99.3% (active)
growth inhibition ([16]; at 1.2 µM): 5%
growth inhibition ([16]; at 3.7 µM): 39%
growth inhibition ([16]; at 11.0 µM): 97% (active)
growth inhibition ([16]; at 33.0 µM): 99% (active)
growth inhibition ([16]; at 100.0 µM): 99% (active)

O=[N+]([O-])c1ccc(N2CCC(CCCC3CCN(c4ccc([N+](=O)[O-])cc4[N+](=O)[O-])CC3)CC2)c([N+](=O)[O-])c1
growth inhibition ([1]; at 1.2 µM): -24%
growth inhibition ([1]; at 3.7 µM): -17%
growth inhibition ([1]; at 11.0 µM): -7%
growth inhibition ([1]; at 33.0 µM): 0%
growth inhibition ([1]; at 100.0 µM): 20%
growth inhibition ([2]; at 1.2 µM): -6%
growth inhibition ([2]; at 3.7 µM): -1%
growth inhibition ([2]; at 11.0 µM): 5%
growth inhibition ([2]; at 33.0 µM): 11%
growth inhibition ([2]; at 100.0 µM): 11%
growth inhibition ([3]; at 1.2 µM): -6%
growth inhibition ([3]; at 3.7 µM): -14%
growth inhibition ([3]; at 11.0 µM): -17%
growth inhibition ([3]; at 33.0 µM): -4%
growth inhibition ([3]; at 100.0 µM): 18%
growth inhibition ([4]; at 1.2 µM): -18%
growth inhibition ([4]; at 3.7 µM): -4%
growth inhibition ([4]; at 11.0 µM): 0%
growth inhibition ([4]; at 33.0 µM): 10%
growth inhibition ([4]; at 100.0 µM): 77% (active)
growth inhibition ([5]; at 1.2 µM): 7%
growth inhibition ([5]; at 3.7 µM): 1%
growth inhibition [5, 17]: 98% (active)
growth inhibition ([5]; at 11.0 µM): 4%
growth inhibition ([5]; at 33.0 µM): 12%
growth inhibition [5, 18]: 99% (active)
growth inhibition ([5]; at 50.0 µM): 75% (active)
growth inhibition ([5]; at 100.0 µM): 31%
growth inhibition ([6]; at 1.2 µM): -35%
growth inhibition ([6]; at 3.7 µM): -27%
growth inhibition [6, 17]: 99% (active)
growth inhibition ([6]; at 11.0 µM): -22%
growth inhibition ([6]; at 33.0 µM): -20%
growth inhibition [6, 18]: 99% (active)
growth inhibition ([6]; at 50.0 µM): 48.5%
growth inhibition ([6]; at 100.0 µM): -8%
growth inhibition ([7]; at 1.2 µM): -32%
growth inhibition ([7]; at 3.7 µM): -27%
growth inhibition ([7]; at 11.0 µM): -13%
growth inhibition ([7]; at 33.0 µM): -16%
growth inhibition ([7]; at 100.0 µM): 19%
growth inhibition [8, 17]: -41%
growth inhibition [8, 18]: 51%
growth inhibition ([8]; at 50.0 µM): 87.5% (active)
growth inhibition ([9]; at 1.2 µM): -8%
growth inhibition ([9]; at 3.7 µM): -3%
growth inhibition ([9]; at 11.0 µM): 3%
growth inhibition ([9]; at 33.0 µM): -19%
growth inhibition ([9]; at 100.0 µM): 7%
growth inhibition [10, 17]: 10%
growth inhibition [10, 18]: 50%
growth inhibition ([10]; at 50.0 µM): 46.2%
growth inhibition ([11]; at 1.2 µM): -17%
growth inhibition ([11]; at 3.7 µM): -24%
growth inhibition [11, 17]: 6%
growth inhibition ([11]; at 11.0 µM): -32%
growth inhibition ([11]; at 33.0 µM): -6%
growth inhibition [11, 18]: 47%
growth inhibition ([11]; at 50.0 µM): 84.3% (active)
growth inhibition ([11]; at 100.0 µM): -4%
growth inhibition ([12]; at 1.2 µM): -15%
growth inhibition ([12]; at 3.7 µM): -21%
growth inhibition ([12]; at 11.0 µM): -9%
growth inhibition ([12]; at 33.0 µM): 8%
growth inhibition ([12]; at 100.0 µM): 39%
growth inhibition ([13]; at 1.2 µM): -19%
growth inhibition ([13]; at 3.7 µM): -25%
growth inhibition ([13]; at 11.0 µM): -21%
growth inhibition ([13]; at 33.0 µM): -24%
growth inhibition ([13]; at 100.0 µM): 32%
growth inhibition ([14]; at 1.2 µM): -24%
growth inhibition ([14]; at 3.7 µM): -17%
growth inhibition ([14]; at 11.0 µM): -15%
growth inhibition ([14]; at 33.0 µM): 21%
growth inhibition ([14]; at 100.0 µM): 52%
growth inhibition [15, 17]: 99% (active)
growth inhibition [15, 18]: 99% (active)
growth inhibition ([15]; at 50.0 µM): 68.3%
